According to PubChem BioAssay:
Where “and” joins values, the source holds several entries; their conditions need not be identical. Identical values can stand only once. Records with an inconclusive call do not appear. For some of these results: Entries with a potency or affinity are not part of this list. Calls of active or inactive are those of the source. Unless noted, cut-off not given; nearly all actives show AC50 up to about 26 µM.

How the values were obtained:
[1] = liver-stage malaria parasite growth inhibition, primary screen, cell-based, HepG2, luciferase luminescence, HepG2 viability (AID 624349; in the data active means parasite load remaining mostly below about 12%, no sharp cut-off; inactive means mostly above about 10%;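 further: 100% = mean of DMSO negative control wells on the same plate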); conditions: P. berghei liver stage in HepG2, luciferase luminescence, concentration not given here; parasite load remaining: stronger effect = lower value; viability: measured here: HepG2 viability without parasites
[2] = differential killing of epithelial or mesenchymal cells, primary screen, imaging, PC-3E GFP, TEM4-18 mCherry, co-culture (AID 1345086;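 active means compounds killing one labelled cell type while sparing the other, by normalised counts and ratio limits, not self-fluorescent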;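 on all read-outs here: cells exposed to compound for 72 h before imaging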;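 on red/green cell ratio (normalised): normalised mesenchymal count divided by normalised epithelial count so high means epithelial killing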); conditions: imaging cell counts, at 1 µM; for red/green cell ratio (normalised): actives lie on both sides, counts scaled to control wells, 1 = unselective
[3] = growth inhibition of DIPG glioma cells, dose response, cell-based, SU-DIPG-XVII, MIPE5.0, CellTiter-Glo, qHTS (AID 1347060); conditions: SU-DIPG-XVII viability, CellTiter-Glo ATP luminescence;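 on AC50: cells exposed to compound for 48 hours before viability readout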
[4] = growth inhibition of DIPG glioma cells, dose response, cell-based, SU-DIPG-XIII, MIPE4.0, CellTiter-Glo, qHTS (AID 1347061; cut-off not given, nearly all actives have AC50 up to about 37 µM;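 further: cells exposed to compound for 48 hours before readout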); conditions: SU-DIPG-XIII viability, CellTiter-Glo ATP luminescence
[5] = growth inhibition of DIPG glioma cells, dose response, cell-based, SU-DIPG-IV, MIPE4.0, CellTiter-Glo, qHTS (AID 1347063; cut-off not given, nearly all actives have AC50 up to about 30 µM;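 further: compound exposure lasted 48 hours before the viability readout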); conditions: SU-DIPG-IV viability, CellTiter-Glo ATP luminescence
[6] = growth inhibition of DIPG glioma cells, dose response, cell-based, SU-DIPG-XIII, MIPE5.0, CellTiter-Glo, qHTS (AID 1347064; cut-off not given, nearly all actives have AC50 up to about 23 µM;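 on AC50: cells exposed to compound for 48 hours before the viability read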); conditions: SU-DIPG-XIII viability, CellTiter-Glo ATP luminescence
[7] = viability loss in pontine glioma line – cell-based, SU-DIPG-XXV, MIPE5.0, CellTiter-Glo, qHTS, dose response (AID 1347065); conditions: CellTiter-Glo ATP luminescence;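 further: cells exposed to compound for 48 hours before ATP readout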
[8] = JHH-DIPG-1 glioma cell viability, MIPE5.0 library, CellTiter-Glo luminescence, qHTS (AID 1347067); conditions: JHH-DIPG-1 glioma viability, CellTiter-Glo ATP luminescence;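 further: cells exposed to compound for 48 hours before readout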
[9] = SU-DIPG-XXV glioma cell viability, MIPE5.0 library, qHTS (AID 1347068; cut-off not given, nearly all actives have IC50 up to about 30 µM)
[10] = sensitizers of A549 cells to miR-34 induction, primary screen, imaging, A549 dox-inducible miR-34, nuclei and caspase counts (AID 1347080;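 active means compounds whose cell count with miR-34 switched on is under 0.7 times the count with it off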); conditions: A549 miR-34 inducible, Hoechst nuclei count, 48 h
[11] = inhibitors of Cryptococcus chitosan production, flow cytometry, Cibacron Brilliant Red staining (AID 1347148; call rule not given here;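 further: compound exposure lasted three days at 37 degrees C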); conditions: Cryptococcus neoformans chitosan, stronger effect = lower value; at 10 µM unless noted
[12] = survival rescue of mitochondrial mutant cells in low glucose, primary screen, MELAS cybrids, Rieske KO mouse fibroblasts, CellTiter-Glo (AID 1508586;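 active means mean z-score across replicates of 1.96 or higher in either the MELAS or the Rieske mutant cell line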;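 further: z relative to plate mean and SD of compound and empty wells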)
[13] = target: Mitogen-activated protein kinase 7 (Homo sapiens) (UniProt Q13164); experiment: ERK5 transactivation activators in reporter cells, primary screen, cell-based, HTS (AID 1508626;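 active means luciferase signal above three times the same-plate solvent-only control wells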;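 further: luciferase driven by Gal4-ERK5 fusion binding five Gal4 sites before minimal TATA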); conditions: HeLa Gal4-ERK5 transactivation, 18 h, at 5 µM, stronger effect = higher value
[14] = viability rescue of complex I mutant cybrids, primary screen, cell-based, galactose medium, ATP luminescence (AID 1645843;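 active means z-score of at least 1.8 in each of two replicates, scored against plate mean and spread of sample wells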;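 further: positive z means more ATP and so rescue of galactose-driven cybrid death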); conditions: complex I mutant cybrid cells, 72 h, stronger effect = higher value
[15] = circadian clock period modulators, cell-based, LOPAC library, luminescence reporter (AID 2774; call rule not given here;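 further: values are relative to mean of DMSO wells on each plate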); conditions: circadian reporter cells, at 7 µM, actives lie on both sides
[16] = test system: Hepatitis C virus NS3 helicase; experiment: HCV NS3 helicase inhibitors, primary screen, biochemical, fluorescence polarization, LOPAC1280 library (AID 687035; in the data active means inhibition above about 37%); conditions: Purified HCV NS3 helicase, Cy5-dT15 ssDNA binding fluorescence polarization; stronger effect = higher value; concentration not given here
[17] = Cy5 fluorescence quenching or enhancement artefacts, artefact control for HCV NS3 helicase inhibitor project, biochemical, LOPAC1280 (AID 687037; call rule not given here); conditions: Cy5-DNA-NS3h complex fluorescence interference counterscreen
[18] = growth inhibition of DIPG glioma cells, dose response, cell-based, JHH-DIPG-1, MIPE4.0, CellTiter-Glo, qHTS (AID 1347062; cut-off not given, nearly all actives have AC50 up to about 27 µM); conditions: JHH-DIPG-1 viability, CellTiter-Glo ATP luminescence
[19] = SU-DIPG-VI glioma cell viability, MIPE4.0 library, CellTiter-Glo luminescence, qHTS (AID 1347066; cut-off not given, nearly all actives have AC50 up to about 30 µM;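 further: cells exposed to compound for 48 hours before readout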); conditions: CellTiter-Glo ATP luminescence
[20] = phospholipid biosynthesis inhibitors in animal cells, primary screen, cell-based, LOPAC library, screen 4 (AID 1347384; call rule not given here); conditions: phospholipid biosynthesis inhibition screen, at 10 µM
[21] = target: ATP-dependent translocase ABCB1 (Homo sapiens) (UniProt P08183); experiment: MDR1 (ABCB1) efflux transporter inhibition, cell-based (AID 377; in the data active means fluorescence slope change above about 50%); conditions: MDR1-expressing cells, fluorescent substrate accumulation slope; stronger effect = higher value; concentration not given here
[22] = polyglutamine-triggered caspase-3 activation inhibitors, cell-based (AID 1583); conditions: polyglutamine-induced caspase-3 activation, cell assay; stronger effect = higher value;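 tested at 10 µM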
[23] = suppressors of polyQ aggregation in yeast, 75Q-TubU reporter (AID 1593); conditions: Yeast 75Q polyglutamine aggregation reporter
[24] = rescue of polyQ-huntingtin neuronal dysfunction in worms, whole organism, C. elegans mechanosensory neurons, N-terminal huntingtin (AID 1599); conditions: touch response, stronger effect = higher value
[25] = inhibitors of mitochondrial cytochrome c release, biochemical, purified mitochondria (AID 1603); conditions: stronger effect = lower value;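 further: mouse liver mitochondria challenged with calcium chloride; signal normalized to the plate average as 100%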
[26] = inhibitors of polyQ protein aggregation (AID 1604); conditions: polyglutamine-induced protein aggregation inhibition assay; stronger effect = higher value; tested at 2.5 µM
[27] = enhancers of glutamate uptake in motor neurons, MN-1 cell line (AID 1612); conditions: MN-1 motor neuron cells, stronger effect = higher value;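 further: tested at 1 µM final; 0% = mean of DMSO vehicle wells on each plate; positive means more glutamate uptake than control and negative means less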
[28] = suppressors of polyglutamine aggregation in yeast, 75Q-TubH (AID 1616); conditions: S. cerevisiae 75Q-TubH polyglutamine aggregation suppression; stronger effect = higher value
[29] = antimalarial activity against Dd2 strain (AID 2302;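 active means growth inhibition above 50% at the single 2 µM test dose, taken to imply half-maximal potency below 2 µM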;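 further: 0% = DMSO untreated growth and 100% = chloroquine plus artemisinin killed control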); conditions: P. falciparum Dd2 in RBCs, LDH growth readout, 72 h; at 2 µM; stronger effect = higher value
[30] = HepG2 cytotoxicity, primary screen, cytotoxicity control for P. falciparum antimalarial project, cell-based, ATP luminescence (AID 2303;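 active means inhibition above 50%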;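 further: 0% = DMSO wells and 100% = digitonin-killed cells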); conditions: HepG2 viability, 24-48 h, at 10 µM, stronger effect = higher value
[31] = target: L-lactate dehydrogenase (Plasmodium falciparum (isolate CDC / Honduras)) (UniProt Q27743); experiment: PfLDH activity inhibition – cell lysate, 3D7 strain, counter-screen for P. falciparum growth inhibition project (AID 2304; call rule not given here;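 further: 0% = vehicle and 100% = reference inhibitor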); conditions: P. falciparum 3D7 crude extract, LDH APAD/NBT absorbance; at 2 µM; stronger effect = higher value
[32] = inhibition of 3D7 malaria parasite growth – strain 3D7 (AID 2306; call rule not given here;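 further: 0% = DMSO wells and 100% = chloroquine plus artemisinin control wells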); conditions: P. falciparum 3D7 erythrocytic growth, LDH absorbance, 72 h; at 2 µM; stronger effect = higher value
[33] = hESC survival regulators, cell-based (AID 493140; call rule not given here;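 further: cells exposed to compounds for four days before counting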); conditions: human embryonic stem cell survival screen; stronger effect = higher value
[34] = target: NAD(+) hydrolase SARM1 (Homo sapiens) (UniProt Q6SZW1); experiment: SARM1 TIR NADase inhibitors, cell lysate, NAD-Glo luminescence (AID 1508614;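 active means compound whose remaining NAD level is above about 45 nM, limit read from the data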); conditions: SAM-TIR HEK293T lysate NADase, at 1 µM, stronger effect = higher value
[35] = measured here: epithelial PC-3E GFP cell survival
[36] = measured here: mesenchymal TEM4-18 mCherry cell survival
[37] = stronger effect = lower value, cell number ratio, induced over uninduced
[38] = measured here: relative caspase fold change +Dox/-Dox
[39] = measured here: total cells with miR-34 induction, stronger effect = lower value
[40] = measured here: total cells without miR-34 induction
[41] = MELAS cybrid survival, CellTiter-Glo 48 h, stronger effect = higher value
[42] = Rieske KO mouse fibroblast survival, CellTiter-Glo 72 h

Mitogen-activated protein kinase 7 (Homo sapiens), sequence (Q13164 whole entry, looked up, the tested form may be a part): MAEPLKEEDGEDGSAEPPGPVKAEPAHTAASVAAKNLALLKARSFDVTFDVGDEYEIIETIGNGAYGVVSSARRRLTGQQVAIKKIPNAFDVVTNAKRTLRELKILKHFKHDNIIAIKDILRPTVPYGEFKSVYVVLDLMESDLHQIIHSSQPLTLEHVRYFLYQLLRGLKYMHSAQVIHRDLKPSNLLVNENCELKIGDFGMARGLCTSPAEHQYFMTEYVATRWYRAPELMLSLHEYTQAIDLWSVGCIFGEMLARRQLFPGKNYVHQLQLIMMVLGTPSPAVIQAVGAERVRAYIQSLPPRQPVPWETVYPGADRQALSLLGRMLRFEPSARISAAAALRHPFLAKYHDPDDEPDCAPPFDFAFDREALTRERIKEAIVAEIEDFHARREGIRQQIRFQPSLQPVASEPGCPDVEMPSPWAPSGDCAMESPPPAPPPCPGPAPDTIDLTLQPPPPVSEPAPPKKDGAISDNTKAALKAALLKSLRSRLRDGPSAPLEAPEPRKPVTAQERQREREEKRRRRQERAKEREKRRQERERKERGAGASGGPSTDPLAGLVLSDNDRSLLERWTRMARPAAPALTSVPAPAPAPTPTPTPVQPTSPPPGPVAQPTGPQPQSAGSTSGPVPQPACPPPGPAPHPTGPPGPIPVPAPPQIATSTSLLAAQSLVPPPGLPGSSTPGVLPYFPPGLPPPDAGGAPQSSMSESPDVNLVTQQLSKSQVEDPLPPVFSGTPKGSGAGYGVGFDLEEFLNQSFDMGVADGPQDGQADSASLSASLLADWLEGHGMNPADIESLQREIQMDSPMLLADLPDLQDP
NAD(+) hydrolase SARM1 (Homo sapiens), sequence (Q6SZW1 whole entry, looked up): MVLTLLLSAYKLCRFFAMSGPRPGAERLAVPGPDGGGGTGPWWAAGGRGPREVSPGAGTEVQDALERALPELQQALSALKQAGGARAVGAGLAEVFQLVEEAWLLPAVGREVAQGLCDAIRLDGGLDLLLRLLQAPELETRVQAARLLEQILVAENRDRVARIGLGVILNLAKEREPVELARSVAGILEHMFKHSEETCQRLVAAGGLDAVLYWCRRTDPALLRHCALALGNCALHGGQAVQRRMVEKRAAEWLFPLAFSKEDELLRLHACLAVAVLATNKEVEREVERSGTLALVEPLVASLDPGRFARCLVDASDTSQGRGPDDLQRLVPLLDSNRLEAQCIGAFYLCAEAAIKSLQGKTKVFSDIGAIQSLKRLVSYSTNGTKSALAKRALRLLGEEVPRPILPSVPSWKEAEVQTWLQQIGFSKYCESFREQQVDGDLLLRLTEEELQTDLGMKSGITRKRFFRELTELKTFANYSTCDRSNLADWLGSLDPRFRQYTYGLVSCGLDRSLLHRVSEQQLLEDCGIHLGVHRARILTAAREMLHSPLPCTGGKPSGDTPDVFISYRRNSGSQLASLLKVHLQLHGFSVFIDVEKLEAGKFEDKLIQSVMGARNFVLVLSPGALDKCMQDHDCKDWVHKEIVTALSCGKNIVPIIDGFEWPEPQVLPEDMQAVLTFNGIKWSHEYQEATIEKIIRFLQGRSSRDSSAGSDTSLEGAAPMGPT
L-lactate dehydrogenase (Plasmodium falciparum (isolate CDC / Honduras)), sequence (Q27743 whole entry, looked up): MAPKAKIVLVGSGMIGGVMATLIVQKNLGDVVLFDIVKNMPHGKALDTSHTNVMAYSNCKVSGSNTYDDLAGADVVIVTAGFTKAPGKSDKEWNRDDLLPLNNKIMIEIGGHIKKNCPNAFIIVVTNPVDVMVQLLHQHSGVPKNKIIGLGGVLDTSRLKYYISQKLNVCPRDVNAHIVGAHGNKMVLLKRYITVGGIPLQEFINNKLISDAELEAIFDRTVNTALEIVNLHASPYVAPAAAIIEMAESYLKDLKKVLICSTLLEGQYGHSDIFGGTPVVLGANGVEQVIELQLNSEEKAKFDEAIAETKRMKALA
ATP-dependent translocase ABCB1 (Homo sapiens), sequence (P08183 whole entry, looked up): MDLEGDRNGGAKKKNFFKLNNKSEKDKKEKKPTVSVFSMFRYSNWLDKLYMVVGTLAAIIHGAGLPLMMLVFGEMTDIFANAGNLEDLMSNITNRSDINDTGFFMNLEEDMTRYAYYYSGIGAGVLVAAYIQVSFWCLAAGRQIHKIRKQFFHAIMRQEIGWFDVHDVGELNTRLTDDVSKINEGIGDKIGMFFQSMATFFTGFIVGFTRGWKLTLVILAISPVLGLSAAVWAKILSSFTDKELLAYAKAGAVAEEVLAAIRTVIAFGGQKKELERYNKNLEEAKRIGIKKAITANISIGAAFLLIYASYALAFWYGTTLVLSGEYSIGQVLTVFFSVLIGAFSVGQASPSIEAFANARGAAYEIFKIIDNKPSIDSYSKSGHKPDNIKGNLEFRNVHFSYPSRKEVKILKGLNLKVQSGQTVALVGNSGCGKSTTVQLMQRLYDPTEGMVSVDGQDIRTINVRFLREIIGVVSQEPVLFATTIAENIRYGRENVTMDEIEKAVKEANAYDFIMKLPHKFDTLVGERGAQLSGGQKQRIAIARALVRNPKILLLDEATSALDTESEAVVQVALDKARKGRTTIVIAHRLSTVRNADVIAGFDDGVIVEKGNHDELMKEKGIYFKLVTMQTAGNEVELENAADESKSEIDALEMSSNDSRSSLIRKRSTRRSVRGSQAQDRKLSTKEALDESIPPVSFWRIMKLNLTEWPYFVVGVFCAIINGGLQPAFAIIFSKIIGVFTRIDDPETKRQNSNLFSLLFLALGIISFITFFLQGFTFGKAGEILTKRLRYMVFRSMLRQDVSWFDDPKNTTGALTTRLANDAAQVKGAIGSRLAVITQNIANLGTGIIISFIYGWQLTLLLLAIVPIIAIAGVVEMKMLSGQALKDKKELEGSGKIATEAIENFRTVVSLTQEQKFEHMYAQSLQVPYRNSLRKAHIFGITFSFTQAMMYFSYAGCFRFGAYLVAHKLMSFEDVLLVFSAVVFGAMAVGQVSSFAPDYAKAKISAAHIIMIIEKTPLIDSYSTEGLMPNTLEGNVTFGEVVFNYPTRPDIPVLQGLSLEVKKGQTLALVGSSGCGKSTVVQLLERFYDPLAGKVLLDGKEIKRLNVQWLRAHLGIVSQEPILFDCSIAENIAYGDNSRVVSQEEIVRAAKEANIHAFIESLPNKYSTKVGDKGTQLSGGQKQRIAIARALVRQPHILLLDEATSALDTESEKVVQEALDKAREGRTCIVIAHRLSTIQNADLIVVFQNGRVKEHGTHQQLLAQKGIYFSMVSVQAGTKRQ

## Cc1coc2c1C(=O)C(=O)c1c-2ccc2c1CCCC2(C)C
[1]
  parasite load remaining: 23.1% (inactive)
  viability: 97.5%
[2]
  red/green cell ratio (normalised): 1.04 (inactive)
[2]; [35]
  normalised cell number: 0.67
[2]; [36]
  normalised cell number: 0.7
[3]
  AC50: 5.9 µM (active)
[4]
  outcome: inactive
[5]
  AC50: 3.32 µM (active)
[6]
  AC50: 5.9 µM (active)
[7]
  AC50: 16.6 µM (active)
[8]
  AC50: 7.42 µM (active)
[9]
  outcome: inactive
[10]; [37]
  fold change: 1.17 (inactive) and 1.16 (inactive) and 1.64 (inactive)
[10]; [38]
  fold change: 1.11 and 0.52 and 0.868
[10]; [39]
  cell count: 934 and 1820 and 2140
[10]; [40]
  cell count: 800 and 1570 and 1300
[11]
  fold fluorescence: 3.12 [at 169.9 µM] (inactive)
[12]; [41]
  z-score: 0.593 (inactive) and 0.0182 (inactive)
[12]; [42]
  z-score: 0.381 and 0.81
[13]
  luciferase signal: 32 AU (inactive)
[14]
  z-score: -1.64 (inactive)

## CCCCS(=N)(=O)CCC(N)C(=O)O (configuration not stated)
[15]
  period change: -0.105 h (inactive)
[16]
  inhibition: 1% (inactive)
[17]
  fluorescence ratio (interference): 1 (inactive)
[2]
  red/green cell ratio (normalised): 0.93 (inactive)
[2]; [35]
  normalised cell number: 0.89
[2]; [36]
  normalised cell number: 0.83
[3]
  outcome: inactive
[4]
  outcome: inactive
[18]
  outcome: inactive
[5]
  outcome: inactive
[7]
  outcome: inactive
[19]
  outcome: inactive
[8]
  outcome: inactive
[9]
  outcome: inactive
[10]; [37]
  fold change: 0.991 (inactive)
[10]; [38]
  fold change: 1.82
[10]; [39]
  cell count: 9560
[10]; [40]
  cell count: 9650
[20]
  outcome: inactive
[14]
  z-score: -0.42 (inactive)

## CC(C)(CO)C(O)C(=O)NCCC(=O)NCCSSCCNC(=O)CCNC(=O)C(O)C(C)(C)CO (configuration not stated)
[2]
  red/green cell ratio (normalised): 0.97 (inactive)
[2]; [35]
  normalised cell number: 0.82
[2]; [36]
  normalised cell number: 0.8
[10]; [37]
  fold change: 0.968 (inactive)
[10]; [38]
  fold change: 0.786
[10]; [39]
  cell count: 8560
[10]; [40]
  cell count: 8840

## OC(c1cc(C(F)(F)F)nc2c(C(F)(F)F)cccc12)C1CCCCN1 (configuration not stated)
[21]
  fluorescence slope change: 96.4% (active)
[22]
  inhibition: 50.1%
[23]
  score: 1.42
[24]
  rescue above control: 0
[25]
  cytochrome c release ratio: 2.44
[26]
  inhibition of aggregation: -19.6%
[27]
  glutamate uptake change: -3.13%
[28]
  aggregation suppression score: 1.65
[29]
  growth inhibition: 99% (active)
[30]
  inhibition: -3% (inactive)
[31]
  inhibition: -6% (inactive)
[32]
  growth inhibition: 96% (active)
[33]
  survival: 3.83 (inactive)
[2]
  red/green cell ratio (normalised): 0.94 (inactive)
[2]; [35]
  normalised cell number: 1.16
[2]; [36]
  normalised cell number: 1.1
[3]
  AC50: 20.9 µM (active)
[5]
  AC50: 26.4 µM (active)
[7]
  AC50: 20.9 µM (active)
[10]; [37]
  fold change: 0.709 (inactive) and 0.928 (inactive)
[10]; [38]
  fold change: 1.51 and 4.5
[10]; [39]
  cell count: 3010 and 11200
[10]; [40]
  cell count: 4250 and 12100
[12]; [41]
  z-score: -2.19 (inactive)
[12]; [42]
  z-score: -3.08

## Nc1nc(N)c2nc(CNc3ccc(C(=O)NC(CCC(=O)O)C(=O)O)cc3)cnc2n1 (configuration not stated)
[15]
  period change: -0.245 h (inactive)
[1]
  parasite load remaining: 160% (inactive)
  viability: 70.2%
[16]
  inhibition: -4% (inactive)
[17]
  fluorescence ratio (interference): 0.9 (inactive)
[2]
  red/green cell ratio (normalised): 0.95 (inactive)
[2]; [35]
  normalised cell number: 1.01
[2]; [36]
  normalised cell number: 0.96
[4]
  AC50: 11.8 µM (active)
[19]
  outcome: inactive
[8]
  outcome: inactive
[10]; [37]
  fold change: 1.22 (inactive)
[10]; [38]
  fold change: 1.88
[10]; [39]
  cell count: 2740
[10]; [40]
  cell count: 2230
[20]
  outcome: inactive
[14]
  z-score: 0.075 (inactive)

## COC(=O)/C=C/C(=O)OC
[2]
  red/green cell ratio (normalised): 1.23 (inactive)
[2]; [35]
  normalised cell number: 0.84
[2]; [36]
  normalised cell number: 1.04
[3]
  outcome: inactive
[4]
  AC50: 14.8 µM (active)
[5]
  AC50: 0.935 µM (active)
[6]
  outcome: inactive
[7]
  outcome: inactive
[19]
  outcome: inactive
[8]
  outcome: inactive
[9]
  outcome: inactive
[10]; [37]
  fold change: 0.976 (inactive)
[10]; [38]
  fold change: 1.01
[10]; [39]
  cell count: 7550
[10]; [40]
  cell count: 7740
[34]
  remaining NAD: 10 nM (inactive)

## CC1(C)CCC[C@]2(C)[C@H]3CC(=O)O[C@]3(C)CC[C@@H]12
[2]
  red/green cell ratio (normalised): 1.09 (inactive)
[2]; [35]
  normalised cell number: 1.09
[2]; [36]
  normalised cell number: 1.19
[4]
  outcome: inactive
[18]
  outcome: inactive
[19]
  outcome: inactive

## Oc1cc2c(cc1O)C1c3ccc(O)c(O)c3OCC1(O)C2 (configuration not stated)
[2]
  red/green cell ratio (normalised): 1.05 (inactive)
[2]; [35]
  normalised cell number: 1.12
[2]; [36]
  normalised cell number: 1.18
[4]
  outcome: inactive
[5]
  outcome: inactive
[19]
  outcome: inactive
[9]
  outcome: inactive

## COC1=C(OC)C(=O)C(C/C=C(\C)CC/C=C(\C)CC/C=C(\C)CC/C=C(/C)CC/C=C(\C)CC/C=C(\C)CC/C=C(\C)CC/C=C(\C)CC/C=C(\C)CCC=C(C)C)=C(C)C1=O
[2]
  red/green cell ratio (normalised): 1.1 (inactive)
[2]; [35]
  normalised cell number: 0.97
[2]; [36]
  normalised cell number: 1.06
[6]
  outcome: inactive
[7]
  outcome: inactive
[8]
  outcome: inactive
[9]
  outcome: inactive
[13]
  luciferase signal: 80 AU (inactive)
